The values below come from publication PMC4336329 (PLoS ONE, 2015).

Out of some 310,000 compounds screened, about 14,000 (4.5%) showed an effect of 50% or more. The effect is printed as a negative number. Only a selection was taken, and strong results are over-represented in it overall.
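Further: peak tail current of the secondary pulse compared with the same well before compound.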

The assay deals with human ether-à-go-go-related gene (hERG) potassium channel (human, UniProt Q12809). The experiment in a line: primary screen, population patch clamp on CHO cells stably expressing hERG; higher = less effect of the substance.
Chain of human ether-à-go-go-related gene (hERG) potassium channel (Q12809 whole entry, looked up): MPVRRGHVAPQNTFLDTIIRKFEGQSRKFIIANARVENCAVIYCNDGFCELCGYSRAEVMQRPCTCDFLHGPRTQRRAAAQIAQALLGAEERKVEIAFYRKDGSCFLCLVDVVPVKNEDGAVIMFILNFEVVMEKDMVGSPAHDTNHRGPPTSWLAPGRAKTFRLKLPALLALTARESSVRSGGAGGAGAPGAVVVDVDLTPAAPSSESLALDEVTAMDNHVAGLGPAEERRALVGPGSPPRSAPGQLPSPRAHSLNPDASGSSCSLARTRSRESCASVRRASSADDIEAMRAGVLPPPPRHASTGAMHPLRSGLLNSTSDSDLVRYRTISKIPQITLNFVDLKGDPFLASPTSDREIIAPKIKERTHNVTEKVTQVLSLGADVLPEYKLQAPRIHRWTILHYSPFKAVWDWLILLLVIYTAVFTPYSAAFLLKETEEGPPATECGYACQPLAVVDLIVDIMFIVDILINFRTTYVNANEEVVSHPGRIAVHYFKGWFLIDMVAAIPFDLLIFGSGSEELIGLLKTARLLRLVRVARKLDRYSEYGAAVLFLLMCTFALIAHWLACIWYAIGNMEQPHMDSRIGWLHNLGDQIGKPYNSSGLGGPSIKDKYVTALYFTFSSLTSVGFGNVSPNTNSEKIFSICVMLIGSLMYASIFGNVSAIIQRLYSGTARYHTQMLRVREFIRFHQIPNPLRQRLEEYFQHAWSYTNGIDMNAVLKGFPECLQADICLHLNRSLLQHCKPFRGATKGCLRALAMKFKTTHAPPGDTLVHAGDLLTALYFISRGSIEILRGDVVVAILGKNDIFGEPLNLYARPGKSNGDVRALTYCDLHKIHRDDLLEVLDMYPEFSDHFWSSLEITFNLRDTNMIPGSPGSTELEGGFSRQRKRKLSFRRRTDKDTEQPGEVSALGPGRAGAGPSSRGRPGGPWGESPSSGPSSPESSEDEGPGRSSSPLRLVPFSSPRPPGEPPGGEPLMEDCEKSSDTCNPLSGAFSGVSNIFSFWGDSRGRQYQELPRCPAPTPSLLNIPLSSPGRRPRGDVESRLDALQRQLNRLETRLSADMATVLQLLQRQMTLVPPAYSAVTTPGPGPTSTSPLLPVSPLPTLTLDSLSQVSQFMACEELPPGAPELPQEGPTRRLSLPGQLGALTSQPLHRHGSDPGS
Turning to `COC(=O)c1cc(S(=O)(=O)N(C)c2ccc(C)c(C)c2)c[nH]1`, the “hERG current change (%, negative = inhibition) at 10uM” value is reported as -20.2%.

As to `O=[N+]([O-])c1cc(-n2cnnn2)ccc1N1CCC(Cc2ccccc2)CC1`, the “hERG current change (%, negative = inhibition) at 10uM” value was -54.9%.

Regarding `CC(=O)N1N=C2C3CCN(CC3)C2C1c1ccc(Br)cc1` (stereo not shown), the “hERG current change (%, negative = inhibition) at 10uM” value is listed as 4.62%.

For the compound `O=C(C1=C[C@H](c2coc3ccccc3c2=O)C[C@H](OCCCCO)O1)N1CCOCC1`, the “hERG current change (%, negative = inhibition) at 10uM” value is recorded as -16%.

Turning to `CN1CCN(c2ccc(NC(=S)NC(=O)c3cccc4ccccc34)cc2)CC1`, the “hERG current change (%, negative = inhibition) at 10uM” value is given as -51%.

Consider `Nc1ccccc1C(=O)NC1CCCCNC1=O` (stereo not shown), for which the “hERG current change (%, negative = inhibition) at 10uM” value was 26.2%.

Take `C=C(C)C1CC=C(C)/C(=N/NC(=O)COc2cccc3ccccc23)C1` (stereo not shown): the “hERG current change (%, negative = inhibition) at 10uM” value was 10.9%.

`O=C(NC(=S)N(Cc1ccccc1)Cc1ccccc1)c1ccccc1F`: the “hERG current change (%, negative = inhibition) at 10uM” value was 18.5%.

For the compound `CCn1cc(CN2CCc3c([nH]c4ccccc34)C2c2ccc(F)c(OC)c2)c(C)n1` (stereo not shown), the “hERG current change (%, negative = inhibition) at 10uM” value is 6.94%.

In the case of `COc1ccc(C(NC(=O)C2C3C=CC(C3)C2C(=O)O)c2ccccc2)cc1` (stereo not shown), the “hERG current change (%, negative = inhibition) at 10uM” value was -4.58%.

Consider `COc1ccc(C(=O)Nc2c3c(nn2-c2cccc(Cl)c2)CS(=O)C3)cc1` (stereo not shown), for which the “hERG current change (%, negative = inhibition) at 10uM” value is reported as -25.6%.

For `O=C(CCN1CCCCC1)NCC(=O)Nc1ccc(Br)cc1C(=O)c1ccccc1`, the “hERG current change (%, negative = inhibition) at 10uM” value is -77.6%.

In the case of `[N-]=[N+]=NC(c1ccccc1)c1nc2ccccc2[nH]c1=O` (stereo not shown), the “hERG current change (%, negative = inhibition) at 10uM” value is -7.74%.

Regarding `Cc1nn(-c2ccccc2)c(C)c1NC(=O)COC(=O)CCCOc1ccccc1`, the “hERG current change (%, negative = inhibition) at 10uM” value is given as 6.69%.

Consider `CCOc1ccc(Br)cc1S(=O)(=O)Nc1ccccc1N1CCOCC1`, for which the “hERG current change (%, negative = inhibition) at 10uM” value is on record as -15.8%.

With `Cc1csc(NC(=O)c2cc3c(s2)-c2ccccc2OC3)n1`, the “hERG current change (%, negative = inhibition) at 10uM” value is reported as 3.36%.

For `NS(=O)(=O)c1ccc(CCNC(=O)/C=C/c2cccc([N+](=O)[O-])c2)cc1`, the “hERG current change (%, negative = inhibition) at 10uM” value is recorded as -13.7%.

Regarding `Cc1ccc(SCCNC(=S)Nc2cc(C)ccc2C)cc1`, the “hERG current change (%, negative = inhibition) at 10uM” value is 4.34%.

Regarding `CN(C)CCCN(C(=O)c1ccc2c(c1)CCCC2)c1nc2ccc(F)cc2s1.Cl`, the “hERG current change (%, negative = inhibition) at 10uM” value is -66.9%.

As for `Cc1cccc(-c2cc3nc(C)cc(C)n3n2)c1`, the “hERG current change (%, negative = inhibition) at 10uM” value turned out to be 2.6%.

Consider `COc1ccccc1N1CCN(C(=O)c2sc3nc(-c4ccc(F)cc4)cn3c2C)CC1`, for which the “hERG current change (%, negative = inhibition) at 10uM” value was found to be -34%.

On to `Cn1c(SCC(=O)NCCc2ccccc2)nnc1-c1ccco1`, for which the “hERG current change (%, negative = inhibition) at 10uM” value was found to be -4.63%.

In the case of `COc1ccccc1-c1noc(CCC(=O)Nc2ccccc2Cl)n1`, the “hERG current change (%, negative = inhibition) at 10uM” value is -4.71%.

With `N=c1c(S(=O)(=O)c2ccccc2)cc2c(=O)n3ccccc3nc2n1C1CCCC1`, the “hERG current change (%, negative = inhibition) at 10uM” value is 1.62%.

Consider `CCCCOc1ccccc1C(=O)NCCCCCC(=O)O`, for which the “hERG current change (%, negative = inhibition) at 10uM” value is listed as 10.3%.

Consider `Cc1ccccc1C(=O)NC1CCN(Cc2nnnn2CCc2ccccc2)CC1`, for which the “hERG current change (%, negative = inhibition) at 10uM” value is -8.14%.

As for `CCC1(CC)C(=O)N(C)C(=O)NC1=Nc1ccccc1`, the “hERG current change (%, negative = inhibition) at 10uM” value is on record as 15.8%.

For `COc1cc2cc(C)c(SCC(=O)N3CCOCC3)nc2cc1OC`, the “hERG current change (%, negative = inhibition) at 10uM” value was -1.12%.

As to `COc1ccc(CCn2c(=N)c(C(=O)NCC3CCCO3)cc3c(=O)n4ccccc4nc32)cc1OC` (stereo not shown), the “hERG current change (%, negative = inhibition) at 10uM” value is on record as -75.9%.

Take `CCCC(=O)Nc1cc(C(=O)N2CCC3(CC2)OCCO3)ccc1S(=O)(=O)c1ccc(C)cc1`: the “hERG current change (%, negative = inhibition) at 10uM” value is -14%.

With `CCN(CC(=O)NC(=O)NCc1ccccc1)Cc1nc2ccccc2c(=O)[nH]1`, the “hERG current change (%, negative = inhibition) at 10uM” value was determined as -12.9%.

Take `C=CCN1C(=O)c2ccc(C(=O)N3CCN(S(=O)(=O)c4ccccc4Br)CC3)cc2C1=O`: the “hERG current change (%, negative = inhibition) at 10uM” value was -41.2%.

With `CC[N+](CC)(CC#CCO)CC#Cc1ccccc1.[Br-]`, the “hERG current change (%, negative = inhibition) at 10uM” value is listed as 33.7%.

As to `O=C(C[n+]1ccc(C(=O)N/N=C/c2ccc(Br)cc2)cc1)c1ccccc1.[Br-]`, the “hERG current change (%, negative = inhibition) at 10uM” value is given as -63.6%.

Turning to `O=S(=O)(NC(=S)NC1CCCCC1)c1ccc(Br)cc1`, the “hERG current change (%, negative = inhibition) at 10uM” value is reported as 9.58%.

As to `O=C(CN1C(=O)c2ccccc2S1(=O)=O)N1CCN(Cc2ccc3c(c2)OCO3)CC1`, the “hERG current change (%, negative = inhibition) at 10uM” value is -12.8%.

Regarding `Cc1ccc(-c2cc(C(=O)N/N=C/C=C/c3ccccc3)n[nH]2)o1`, the “hERG current change (%, negative = inhibition) at 10uM” value is -7.76%.

For the compound `O=CN1CC(=O)N(c2ccccc2)c2c([nH]c3ccccc23)C1`, the “hERG current change (%, negative = inhibition) at 10uM” value came to -23.2%.

With `COc1cc2oc(=O)cc(C)c2c(OC)c1OC`, the “hERG current change (%, negative = inhibition) at 10uM” value was 17.9%.

As for `COc1ccc(OC)c(S(=O)(=O)n2ccnc2C)c1`, the “hERG current change (%, negative = inhibition) at 10uM” value was 0.0552%.

Turning to `Cn1c(C(=O)N2CCN(C(=O)c3ccco3)CC2)cc2c(=O)n3ccccc3nc21`, the “hERG current change (%, negative = inhibition) at 10uM” value is -14.5%.

Consider `Cn1cc(Br)c(C(=O)N/N=C/c2cccc(OC3CSC3)c2)n1`, for which the “hERG current change (%, negative = inhibition) at 10uM” value is reported as -2.36%.

`Cc1ccc(NC(=O)CSCC(=O)Nc2ccccc2N2CCCC2)cc1`: the “hERG current change (%, negative = inhibition) at 10uM” value worked out at -13.6%.

Regarding `N#Cc1cc([N+](=O)[O-])ccc1NC(=O)CSc1n[nH]c(=O)n1C1CC1`, the “hERG current change (%, negative = inhibition) at 10uM” value is recorded as 1.42%.

As to `COc1ccc(C(=O)Nc2ccc(NC(C)=O)cc2)cc1S(=O)(=O)N1CCCCC1C` (stereo not shown), the “hERG current change (%, negative = inhibition) at 10uM” value was 1.47%.

With `c1ccc(CCCN2CCN(c3ccccn3)CC2)cc1`, the “hERG current change (%, negative = inhibition) at 10uM” value was -51.7%.

With `O=C(c1ccc2nc(-c3ccco3)c(-c3ccco3)nc2c1)N1CCN(c2ncccn2)CC1`, the “hERG current change (%, negative = inhibition) at 10uM” value is on record as -67.8%.

Turning to `O=C(CCn1cnc2ccccc2c1=O)Nc1ccc2c(c1)OCCO2`, the “hERG current change (%, negative = inhibition) at 10uM” value is reported as 15.1%.

Turning to `O=C(NC1CC1)C1CCN(C(=O)c2ccc(Cl)cc2)CC1`, the “hERG current change (%, negative = inhibition) at 10uM” value is listed as 19.8%.

`O=C(NC(CC(=O)N1CCN(c2ccc([N+](=O)[O-])cc2)CC1)c1ccccc1)c1ccccc1Cl` (stereo not shown): the “hERG current change (%, negative = inhibition) at 10uM” value is on record as -85.3%.

Consider `O=C(C1CCN(C2CCN(Cc3ccc4c(c3)CCO4)CC2)CC1)N1CCOCC1`, for which the “hERG current change (%, negative = inhibition) at 10uM” value is recorded as -26.6%.

Regarding `Cc1ccc(N(C(=O)c2snc(C(N)=O)c2N)C(C(=O)NCC2CCCO2)c2ccc(C)o2)c(C)c1` (stereo not shown), the “hERG current change (%, negative = inhibition) at 10uM” value is given as -40.9%.

As for `COc1ccc(CCNC(=O)C(=O)NCC2OCCN2S(=O)(=O)c2ccc(OC)cc2)cc1` (stereo not shown), the “hERG current change (%, negative = inhibition) at 10uM” value is listed as -47.3%.

For the compound `CSc1nnc2c3ccccc3n(Cc3ccccc3)c2n1`, the “hERG current change (%, negative = inhibition) at 10uM” value is recorded as 25.8%.

On to `Cc1ccccc1N1CCN(C2CCCN(C(=O)c3cc(C(C)C)[nH]n3)C2)CC1` (stereo not shown), for which the “hERG current change (%, negative = inhibition) at 10uM” value is listed as -61.2%.
